Caspase-7 inhib – blocks human caspase-7 allosterically or competitively; 75,000 compounds, 0.02% hits; recombinant caspase-7, Ac-DEVD-AFC fluorescence rate; Potency, µM (doses to about 57.5 µM), actives largely listed as inhibitors; P55210; active = well fitted inhibition curve with a large enough effect in the main read-out, with a control signal flat, not every such curve was filed as active; inconclusive = small, poorly fitted or top-dose-only effect, or a change in a side signal
TSHR agonist – TSH receptor (human) agonism; P16473; HEK293-CNG-TSHR cells (CNG channel as cAMP sensor), membrane potential dye, cAMP; Potency, µM (doses to about 57.1 µM), usual class: activators; 73,000 compounds, 0.48% hits; active = well fitted activation curve with a large enough effect in the main read-out, with a control signal flat, not every such curve was filed as active; inconclusive = small, poorly fitted or top-dose-only effect, or a change in a side signal; inactive = no such curve, though single readings can be large or run the other way; reference of the percent scale not stated here;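 note: the control signal comes from parental cells without the receptor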
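cAMP rise detected as CNG-channel membrane depolarization by fluorescent dye (emission 590 nm), 30 min after compound, following 60 min dye loading containing 100 uM RO 20-1724 at room temperature. Cells: TSHR/CNG HEK 293, with parental CNG HEK 293 as control.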
ALOX15B inhib – 15-hLO-2 (ALOX15B) enzyme inhibition. purified 15hLO-2, xylenol orange hydroperoxide absorbance. Potency, µM (doses to about 57.1 µM), hits mostly inhibitors. 110,000 compounds, 0.56% hits; note: nearly all actives have a fitted effect of over 60% in size
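Screening format was qHTS against 50 nM purified 15hLO-2 in Hepes pH 7.5 with detergent. Activity follows hydroperoxide formation from 45 uM arachidonic acid, measured as 573:405 nm absorbance ratio of the ferric-xylenol orange complex.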
Caspase-1 inhib – blocks human caspase-1 allosterically or competitively; 75,000 compounds, 0.03% hits; Caspase-1 enzyme, Ac-WEHD-AFC fluorogenic rate; Potency, µM (doses to about 57.5 µM), usual class: inhibitors
HEK293 cAMP ctrl – counter-screen for TSHR agonists: cAMP increase in parental HEK293; Potency, µM (doses to about 57.1 µM), hits mostly activators; AID 938; 73,000 compounds, 2.5% hits; parental HEK293 CNG cAMP sensor, membrane potential fluorescence; note: nearly all actives have a fitted effect of over 55% in size
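Counterscreen for endogenous-receptor signalling: CNG-channel HEK 293 cells report cAMP rise by membrane depolarization. After 60 min dye equilibration with 100 uM RO 20-1724, compounds incubated 30 min before bottom-read fluorescence at 590 nm.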
ALOX15 inhib – 15-hLO (ALOX15) enzyme inhibition | Potency, µM (top dose mostly 57.1 µM), most hits filed as inhibitors | 74,000 compounds, 1.4% hits | purified 15hLO-1, xylenol orange hydroperoxide absorbance; note: nearly all actives have a fitted effect of over 55% in size
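Compounds were preincubated 15 min at room temperature with 40 nM purified human enzyme (25 mM Hepes pH 7.5, 0.01% Triton X-100); 50 uM arachidonic acid reacted 6 min. Fe-xylenol orange detection, 30 min, absorbance ratio 573/405 nm.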
Hits are given with their value; i = inactive; ? = inconclusive; nt = no result shown; ! = not active in a repeat; [ ] = remark or other dose. Shown are actives, neighbours in structure and some others; about 3% of the full set was active somewhere. Unless noted, calls come from the whole dose curve; as a rule, active = well fitted curve in the direction sought with a large enough effect; inconclusive = small, poorly fitted or top-dose-only effect, or another doubt; inactive = no such curve, though single readings can be large; an effect the other way counts as inactive or inconclusive.

SMILES	Caspase-7 inhib	TSHR agonist	ALOX15B inhib	Caspase-1 inhib	HEK293 cAMP ctrl	ALOX15 inhib
Cc1ccc(OCc2nc(C#N)c(N3CCN(Cc4ccccc4)CC3)o2)cc1	i	?	i	i	2µM	i
C[C@H](NC(=O)/C(C#N)=C/c1ccc(O)c(O)c1)c1ccccc1	i	?	?	i	?	0.251µM
CC1=C(C(=O)OCc2ccc3c(c2)OCO3)C(c2ccc(F)cc2)NC(=O)N1 (stereo not drawn)	i	?	i	i	?	i
c1ccc(-c2n[nH]c3c2oc2ccccc23)cc1	nt	nt	i[0.0915 µM]	nt	nt	nt
COc1cc(-c2nnc(SCc3c(F)cccc3Cl)o2)cc(OC)c1OC	i	?	i	i	32µM	i
O=C(c1cccc(F)c1)N1CCN(S(=O)(=O)c2ccccc2)CC1	i	i	i	i	i	i
CCn1c(SCC#N)nc2c(c1=O)C1(CCCC1)Cc1ccccc1-2	i	?	i	i	25.1µM	?
CCC(C)(C(=O)NC1CCCC1)N(Cc1ccco1)C(=O)c1ccccn1 (stereo not drawn)	i	?	i	i	?	i
O=C(NCc1nc2ccccc2[nH]1)[C@H]1C[C@@H]1[C@H](NP(=O)(c1ccccc1)c1ccccc1)c1ccccc1	i	?	i	i	13µM	nt
COc1ccccc1-c1nccc(NCc2cnc(C)cn2)n1	i	i	?	i	i	16µM
CCC(Oc1ccccc1)C(=O)Nc1nnc(C)s1 (stereo not drawn)	i	i	i	i	i	i
NC1=NC(S)C2N=CN=C2N1 (stereo not drawn)	i	i	i	i	i	?
COC(=O)c1ccccc1NC(=O)c1cc(OC)cc(OC)c1	i	?	i	i	25µM	i
CCOc1ccc(-n2c(-c3ccco3)n[nH]c2=S)cc1	i	nt	?	i	i	31.6µM
CCOC(=O)C1=C(N)OC2=C(C(=O)CC(C)(C)C2)C1c1ccco1 (stereo not drawn)	i	?	i	i	25.1µM	i
O=C(Cc1ccccc1)N1CCc2ccccc21	nt	nt	i	nt	nt	nt
COc1ccc2[nH]cc(CCNc3ncncc3-c3ccccc3OC)c2c1	i	?	i	i	3.16µM	i
CO/N=C\c1ccc(C(=O)N2[C@H](c3ccc(C)cc3)[C@@H](C)CC[C@H]2C(=O)OC)cc1	i[11.5 µM]	?	nt	i[11.5 µM]	2µM	i[11.4 µM]
O=C1CCCC2=C1C(c1ccc(Br)cc1)c1c([nH]c(=S)[nH]c1=O)N2 (stereo not drawn)	i	i	31.6µM	i	i	25.1µM
Cc1ccc(S(=O)(=O)N2CCN(CCO)CC2)cc1-c1nnc2c3ccccc3c(C)nn12	i	16µM	nt	i	i	i
C[C@H]1OC(OC2C(O)[C@@H](O)C(OC3C(O)[C@@H](O)C(O)O[C@@H]3CO)O[C@@H]2CO)[C@H](O)C(O)C1N[C@H]1C=C(CO)[C@@H](O)[C@H](O)C1O (stereo partly drawn)	nt	nt	i[0.0915 µM]	nt	nt	nt
O=C(Nc1ccc2ccccc2c1)[C@H]1C[C@@H]1[C@H](NP(=O)(c1ccccc1)c1ccccc1)c1ccccc1	i	i	i	i	i	nt
COc1ccccc1-c1cc(NCc2cccc(C)c2)ncn1	i	?	i	i	20µM	i
CC(C#N)Sc1ncnc2sc3c(c12)CCC3 (stereo not drawn)	i	?	i	i	25.1µM	?
CC#CCN(CC#CC)S(=O)(=O)c1ccc(-n2cnnn2)c(OC)c1	i	?	i	i	13µM	i
SMILES	Caspase-7 inhib	TSHR agonist	ALOX15B inhib	Caspase-1 inhib	HEK293 cAMP ctrl	ALOX15 inhib
COc1ccc(C(=O)Nc2ccccc2C(=O)NCc2ccco2)cc1OC	i	nt	i	i	i	i
COC(=O)c1ccccc1NC(=O)Cn1c(-c2nonc2N)nc2ccccc21	i	?	i	i	16µM	?
CCOC(=O)c1cc2occc2n1CC(=O)NC1CCCCC1C (stereo not drawn)	i	?	nt	i	12.6µM	i
O=C(Cn1sc2ccccc2c1=O)NC12CC3CC(CC(C3)C1)C2	nt	nt	0.79µM	nt	nt	nt
O=C(c1oc2ccccc2c1CSCc1ccccc1)N1CCN(c2ncccn2)CC1	i	?	i	i	10µM	?
CC[C@@H](c1ccccc1)n1c(=O)n2n(c1=O)[C@H]1[C@H](O)[C@H]3O[C@@H]3/C(=N/OCc3ccccc3)[C@@H]1CC2	i[11.5 µM]	i[11.4 µM]	nt	i[11.5 µM]	i[11.4 µM]	i[11.4 µM]
COC(=O)c1cn(NC(=O)C2CCCCC2)c(=O)c2ccccc12	i	?	i	i	12.6µM	i
CC(C)=CCC/C(C)=C/CO/N=C1/C[C@@H](O)[C@@H](O)[C@@H]2[C@H]3C(=O)N(c4ccc(F)cc4F)C(=O)[C@@H]3CC[C@H]12	i[11.5 µM]	i[11.4 µM]	nt	i[11.5 µM]	i[11.4 µM]	i[11.4 µM]
COc1ccc(N2CSC3=C(C#N)C(c4cccc(OC)c4OC)CC(=O)N3C2)cc1 (stereo not drawn)	i	?	13µM	i	?	?
COc1ccc(Cl)cc1NC(=O)CN(C)C(C)C(=O)NCC1CCCCC1 (stereo not drawn)	i	?	i	i	?	i
CNCCCC12CCC(c3ccccc31)c1ccccc12	i	?	i	i	39.8µM!	?
COc1ccc(OC)c(NC2c3ncccc3C(=O)N2Cc2ccco2)c1 (stereo not drawn)	i	nt	i	i	i	?
CCCCNC(=O)c1ccc(Cc2nc3ccccc3[nH]2)cc1	i	i	nt	i	i	i
CN(C)CCN(Cc1ccccc1)S(=O)(=O)c1cccc2cccnc12	i	i	nt	i	i	i
COc1cccc(-c2nc(N(C)Cc3ccco3)c3ccccc3n2)c1	i	?	i	i	?	10µM
CC[C@]1(O)C[C@H]2CN(CCc3c([nH]c4ccccc34)[C@](C(=O)OC)(c3cc4c(cc3OC)N(C=O)[C@H]3[C@@](O)(C(=O)OC)[C@H](OC(C)=O)[C@@]5(CC)C=CCN6CC[C@]43[C@H]65)C2)C1	i	i	i	i	i	?
COc1ccc(C(=O)Nc2ccc(N3CCCC3)cc2)cc1	nt	nt	i	nt	nt	nt
CCOC(=O)N1CCN(C(=O)c2cnn3c(C(F)F)cc(-c4ccc(C)cc4)nc23)CC1	i	?	i	i	?	i
O=C(OCC(=O)N1CCN(C(=O)c2ccco2)CC1)c1cc(-c2ccc(Cl)c(Cl)c2Cl)nc2ccccc12	nt	nt	i	nt	nt	nt
CCOC(=O)CSc1nc2ccccc2c(=O)n1CC1CCCO1 (stereo not drawn)	i	?	i	i	15.8µM	i
Cc1ccc(N(Cc2ccco2)C(=O)c2cccc(S(=O)(=O)N(C)C)c2)cc1	i	20µM	i	i	i	i
COc1ccc(NC(=O)N2CCCC3(CCN(C(=O)c4cnccn4)CC3)C2)cc1	i	nt	i	i	i	i
COc1ccc(S(=O)(=O)N2CCCCC2)cc1C(C)C	i	?	i	i	31.6µM	i
O=C(O)c1oc(C(=O)O)c(C(=O)O)c1C(=O)O	i[11.5 µM]	i[11.4 µM]	i[11.4 µM]	i[11.5 µM]	i[11.4 µM]	i[11.4 µM]
CNS(=O)(=O)c1ccc(OC)c(-c2nnc3c4ccccc4c(C)nn23)c1	nt	nt	i	nt	nt	nt
COc1cccc(C(=O)NC(=S)Nc2ccc(N3CCCC3)cc2)c1	nt	nt	13µM	nt	nt	nt
Cc1ccc(Cc2c(C)nc3nc(SCC(=O)NCc4ccco4)nn3c2C)cc1	i	?	i	i	15.8µM	i
CCCCCc1c(O)c2ccccc2[nH]c1=O	i	i	i	i	i	i

Compound activity: PubChem, National Center for Advancing Translational Sciences (NCATS)
